The whole screen tested about 110,000 compounds, of which about 230 (0.21%) showed an effect of 50% or more. Shown is part of a subset that was picked to be rich in strong results.
target: DPAP1 (Plasmodium falciparum, UniProt Q8IIJ9); assay: primary screen, percent inhibition; read by cleavage of a fluorogenic dipeptide substrate; higher = more effect of the substance; parameters: species or system P. falciparum D10 trophozoite lysates; single well
Method: HTS was performed in black 384-well plates. The first and last two columns of each plate contained our negative (DMSO) and positive (10 μM JCP410) controls, and the 20 central columns the test compounds at 10 μM. Compounds were first diluted 50-fold into assay buffer (50 mM sodium acetate, 5 mM MgCl2, 10 mM β-mercaptoethanol, and 0.1% CHAPS, pH 5.5) from a 10 mM DMSO stock plates. One microliter of this 200 μM intermediate stock plate was dispensed into the assay plate. […] After 30 min, the reaction was quenched with 20 μL of 0.5 M acetic acid, and the fluorescent intensity measured at 523 nm (λex = 492 nm) using an Analyst HT multimode plate reader (Molecular Devices).
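Further: 30 min substrate incubation versus DMSO and 10 µM JCP410 controls.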

Sequence of DPAP1 (Q8IIJ9 whole entry, looked up): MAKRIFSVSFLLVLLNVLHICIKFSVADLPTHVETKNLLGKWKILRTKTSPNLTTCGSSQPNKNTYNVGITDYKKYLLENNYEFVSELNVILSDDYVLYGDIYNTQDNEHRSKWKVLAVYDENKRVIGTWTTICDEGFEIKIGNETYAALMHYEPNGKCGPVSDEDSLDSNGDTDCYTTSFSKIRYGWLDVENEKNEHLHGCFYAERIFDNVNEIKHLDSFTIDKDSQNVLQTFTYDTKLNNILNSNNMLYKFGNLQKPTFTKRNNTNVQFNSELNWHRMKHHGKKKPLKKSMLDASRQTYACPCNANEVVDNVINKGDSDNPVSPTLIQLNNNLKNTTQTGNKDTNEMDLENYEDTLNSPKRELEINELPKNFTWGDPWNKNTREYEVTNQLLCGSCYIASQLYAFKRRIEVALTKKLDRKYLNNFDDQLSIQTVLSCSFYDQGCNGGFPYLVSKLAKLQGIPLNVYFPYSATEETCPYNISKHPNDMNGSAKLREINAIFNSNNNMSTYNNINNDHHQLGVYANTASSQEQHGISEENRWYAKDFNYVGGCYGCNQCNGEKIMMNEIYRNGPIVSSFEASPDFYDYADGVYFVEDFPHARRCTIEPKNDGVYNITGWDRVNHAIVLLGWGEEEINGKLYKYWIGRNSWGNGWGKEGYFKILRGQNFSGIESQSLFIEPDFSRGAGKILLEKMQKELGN

Compound	% Inhibition @ 10 uM [%]
CCOC(=O)c1c(C)nc(S)c(C#N)c1-c1ccc(OC)cc1	52.9
CCOC(=O)C1=C(c2ccccc2)Nc2ncnn2C1c1cccc(O)c1 (stereo not drawn)	3.8
CCCN1C(=O)c2n[nH]c(C)c2C1c1cccnc1 (stereo not drawn)	-4.67
Nc1c(C(=O)Nc2nccs2)sc2nc(-c3cccs3)cc(C(F)(F)F)c12	76.8
O=C(c1cnn2c(C(F)F)cc(-c3ccccc3)nc12)N1CCN(c2ccccn2)CC1	5.65
Cc1cc2nc(O)c(O)nc2cc1S(=O)(=O)N1CCN(CCOc2ccc(Cl)cc2)CC1	52.3
CC1(C)CC(=O)C2=C(C1)N1C(=C(C#N)C2c2cccnc2)N=C(N)c2c1sc1c2CCCCC1 (stereo not drawn)	-2.39
CC(C)C[C@H](NC(=O)c1cc2cc(OCCN3CCOCC3)ccc2o1)C(=O)NC1COCC1=O (stereo partly drawn)	-8.26
CCN(CC)C(=O)/C=C/c1ccc(Cl)cc1	3
CCSc1nc(=O)n(-c2ccccc2)c(C)c1C(C)=O	-5.51
CCCCCCc1cc2cc(-c3csc(N)n3)c(=O)oc2cc1O	1.12
Cc1ccc(-c2cc(C(F)F)n3ncc(C(=O)N4CCc5ccccc5C4)c3n2)cc1	0.778
COc1ccc2nc3sc(C(=O)NCCC(C)C)cc3cc2c1	-5.98
CC(=O)Nc1ccc(Oc2ccc(NC(C)=O)c(NC(C)=O)c2)cc1	70.7
COCCNC(=O)c1noc2c1COc1ccccc1-2	60
CCSc1cc(C)nc2ncnn12	7.56
Cc1cc(C)c2c(=O)n(CC(=O)NCCc3ccc(Cl)cc3)sc2n1	15.6
COc1ccc(-c2cc(-c3ccc(OC)cc3)c3c(N)c(C(N)=O)sc3n2)cc1	19.8
CC(C)c1ccc(/C=C2/NC(=O)NC2=O)cc1	-1.25
COCC(=O)Nc1nc2nccc(C)n2n1	-1.31
Cc1ccc(-c2noc(CCC(=O)NCc3ccc(F)cc3Cl)n2)cc1	-0.999

Compound	% Inhibition @ 10 uM [%]
N#CC1=C(N)SC(N)=C(C#N)C1c1ccc(Cl)c(Cl)c1	40.5
CC(=O)c1cccc(NS(=O)(=O)c2ccc(Oc3ccccc3Cl)cc2)c1	-3.87
Cc1ccc(S(=O)(=O)N2CCCN(S(=O)(=O)c3ccc(C)c(C)c3)CC2)cc1C	22.6
O=C(CCCC(=O)c1ccccc1)NC(c1ccccc1)c1ccccc1	-1.46
N=c1n(CCOc2ccccc2)c2ccccc2n1CCN1CCOCC1	-6.25
CCOC(=O)/C=C(\C)N1N=C2c3cc(OC)ccc3CCC2C1c1ccccc1 (stereo not drawn)	2
N#Cc1c(S)nc2c(c1-c1ccncc1)CCCC2	30.8
COc1ccc2nc3sc(C(=O)NCCN4CCOCC4)cc3cc2c1	3.07
COc1ccc(-c2cc(-c3ccccc3)nc(N3CCOCC3)n2)cc1OC	-2.6
CCCNC(=O)c1cc2n(n1)C(C(F)(F)F)CC(c1ccc(Br)cc1)N2 (stereo not drawn)	-0.67
C=C(C)Cn1c(=S)[nH]c2sc3c(c2c1=O)CCCC3	57.3
CCN(CC)C(=O)CSc1nc2c(c(C(F)(F)F)c1C#N)CCC2	5.64
CCOc1ccc(N2CC(C(=O)Nc3ccc(Br)cc3C)CC2=O)cc1 (stereo not drawn)	4.05
CCn1c2ccc(F)cc2c2nnc(S)nc21	32.8
Cc1cccc(Nc2nc(-c3sc(N)nc3C)cs2)c1	2.7
Cc1ccc(S(=O)(=O)Nc2nnc(C)s2)cc1	-1.77
O=C(CN1CCCC1)Nc1c2c(nc3ccccc13)N(c1ccccc1)CC2	0.144
Nc1ncnc2c1nc(S(=O)(=O)O)n2Cc1ccccc1	-1.69
c1ccc(Cc2c[nH]c3ccccc23)cc1	0.736
CCOC(=O)c1c(C)nc(C)c(C(=O)OCC)c1-c1ccc(OC)cc1	-1.96
COc1ccc(C2=N/C(=C\c3cccc(C(F)(F)F)c3)C(=O)O2)cc1OC	6.11

Compound	% Inhibition @ 10 uM [%]
Cc1nc2scc(C)n2c(=O)c1S(=O)(=O)NC1CCCCCCC1	72.2
Cc1nnc2c(NCc3ccccc3)nc3ccc(C(=O)c4ccccc4)cc3n12	0.454
O=C(NCCc1ccccc1)C1CCCN(S(=O)(=O)c2cccc3cccnc23)C1 (stereo not drawn)	-4.69
O=C1c2cccnc2C(=O)N1c1ccccc1-c1ccccc1	-2.29
CCn1ccnc1C(O)(c1ccccc1)c1ccc(C)cc1 (stereo not drawn)	4.67
COc1cc(CN2CCc3c([nH]c4ccccc34)C2)cc2c1OCO2	-5.11
COc1cc(CN2CCN(c3ccccc3C)CC2)cc(OC)c1	1.9
N#CC1=C2SCN(Cc3ccccc3)CN2C(=O)CC1c1ccc(Cl)cc1 (stereo not drawn)	42.2
N#CC1=C2SCN(Cc3cccnc3)CN2C(=O)CC1c1ccc(F)cc1 (stereo not drawn)	55.3
CCCCNC(=O)CCc1nc2cccnc2n1Cc1ccccc1	3.96
Cc1nc2c(c(C)c1CCC(=O)N1CCC(C)CC1)c(=O)n(C)c(=O)n2C	-3.1
CCC1(C)Cc2c(sc3nc(SC)nc(O)c23)CO1 (stereo not drawn)	8.9
CCCCSc1nc(-c2cccs2)cc(C(F)(F)F)c1C#N	60.7
COc1cc(C2C(C#N)=C(N)OC3=C2C(=O)CCC3)cc(OC)c1OC (stereo not drawn)	0.687
COc1ccccc1CNC(=O)c1c2c(nn1C)-c1ccccc1SC2	8.62
CCCC(=O)n1nc2c3c(cccc31)C(=O)c1ccccc1-2	-2.75
Cc1cc(-c2ccc(C)c(S(=O)(=O)N3CCN(CCOc4ccc(Cl)cc4)CC3)c2)on1	-5.87
Cc1cccc(NC(=O)CSc2nc(-c3cccs3)cc(C(F)(F)F)c2C#N)n1	18.3
N#Cc1c(-c2ccccc2)cc(C(F)(F)F)nc1S	76.9
CC(c1ccccc1)N1CSC2=C(C#N)C(c3cccs3)CC(=O)N2C1 (stereo not drawn)	68
N#CC1=C2SCN(CCc3ccccc3)CN2C(=O)CC1c1ccc(F)cc1 (stereo not drawn)	51.6

Source: article PMC6919601, “Identification of Plasmodium dipeptidyl aminopeptidase allosteric inhibitors by high throughput screening” (PLoS ONE, 2019)
